mHTT-CaM PPI inh: inhibitors of human mutant huntingtin-calmodulin interaction; 190,000 compounds, 3.6% hits; AlphaScreen His-mHTT/GST-CaM binding, luminescence; P42858; AID 1671202; inhibition, % at 15 µM;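 also: 0% = both proteins with DMSO and 100% = one protein alone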
Pf apPOL block: Pf-apPOL DNA polymerase inhibition | Recombinant Pf-apPOL, molecular beacon fluorescence, 1.5 h | inhibition, % at 10 µM | 210,000 compounds, 0.25% hits | AID 1794808
* hit, by the source's call; i = inactive; . = no result given; + = active, no number. Compounds with a hit are over-represented: about 3.6% of the library has one in this group of screens. Rule as the data show it: active = inhibition above about 50%; inactive = the rest.

SMILES	mHTT-CaM PPI inh	Pf apPOL block
NS(=O)(=O)c1ccc(NS(=O)(=O)c2ccc(NC(=O)Nc3ccccc3)cc2)cc1	96.4*	-9.0
CN1C(=O)C(CC(N)=O)NC1=S (configuration not stated)	-6.0	.
COc1ccc(C2C(=C(O)c3ccc(Cl)cc3)C(=O)C(=O)N2C)cc1 (configuration not stated)	4.9	-2.6
COC(CNC(=O)c1ccc(N2CCc3ccccc32)c([N+](=O)[O-])c1)OC	58.0*	-3.7
Cc1ccc(N2CCC(NC(=O)c3ccc(Br)o3)C2=O)cc1 (configuration not stated)	-1.8	-0.6
NNc1ncc([N+](=O)[O-])c2nc[nH]c12	99.8*	.
O=C(NC(Nc1cccc([N+](=O)[O-])c1)C(Cl)(Cl)Cl)c1cccnc1 (configuration not stated)	7.0	0.0
COC(=O)c1ccc2c(=O)n(-c3ccccc3)c(N3CCCCC3)nc2c1	-74.6	0.3
O=[N+]([O-])c1ccc(NCCCNS(=O)(=O)c2ccc(Cl)cc2)c(C(F)(F)F)c1	53.0*	6.8
Cc1ccccc1-c1cc2c(c3c1ccn3C)C1CCC2O1 (configuration not stated)	30.7	-3.7
CCN(CC)C(=O)ON=C(N)c1cc(Br)c(OC)c(Br)c1	.	-12.1
COc1ccc(CCNS(=O)(=O)c2ccc3[nH]c4c(c3c2)CCCC4)cc1OC	47.0	-3.5
Cn1c(=O)c(N2CCN(C(=O)COc3ccc(Cl)cc3)CC2)nc2ccncc21	20.1	6.1
COc1ccc(OC)c(N=c2oc3c(C)ncc(CO)c3cc2C(=O)Nc2ccc(Cl)cc2)c1	3.0	0.2
COc1ccccc1C1=NN(C(=O)CN2CCC(C)CC2)C(c2cccc(F)c2)C1 (configuration not stated)	22.3	-6.6
CC(C)Oc1ccc(CN2CCc3nc(Nc4ccc5c(c4)OCO5)ncc3C2)cc1	80.0*	1.6
O=C(O)c1cccc(NC2=CC(=NS(=O)(=O)c3cccs3)c3ccccc3C2=O)c1	44.0	22.0
COC(=O)c1ccc(NC(=O)c2n[nH]c3ccccc23)cc1	-17.9	-0.8
COc1cc(C(=O)Nc2c3c(nn2-c2ccccc2C)CSC3)cc(OC)c1OC	1.0	-4.8
O=C(CCc1ccccc1)Nc1ccc([N+](=O)[O-])cc1O	5.4	-7.9
CCOc1ccc(NC(=O)c2c(NC(=O)CNCCN3CCOCC3)sc3c2CCC3)cc1	81.3*	0.2
CC(=O)NC1C(O)OC(CO)C(O)C1O (configuration not stated)	.	-15.7
Cn1c(=O)c2c(nc(Br)n2C/C=N/O)n(C)c1=O	i	0.6
CC1CCN(c2ccc(N3CCC(C(=O)N4CCCCCC4)CC3)nn2)CC1	15.6	-2.1
Cc1ccc(-c2cc(-c3ccc(F)cc3)c(C#N)c(N)n2)o1	88.0*	-3.9
SMILES	mHTT-CaM PPI inh	Pf apPOL block
COCCN1CCC(N2CCCN(S(=O)(=O)c3cccc(C)c3)CC2)C1=O (configuration not stated)	7.8	-0.8
COc1ccccc1CC(=O)N1CCCn2nc(-c3cccc(C)c3)cc2C1	38.1	-7.1
Cc1cccc(C2=NN(C(=O)CN3CCOCC3)C(c3ccc(Cl)cc3)C2)c1 (configuration not stated)	79.2*	-2.3
O=C(NC(=O)c1csc(-c2ccc(C(F)(F)F)cc2Cl)n1)Nc1cccc(C(F)(F)F)c1	.	-22.6
CC(C)SCC(=O)NCC(N)=O	.	-8.5
Cc1onc(-c2ccccc2Cl)c1C(=O)Nc1cccc2ccc(-n3ccnc3)nc12	42.7	5.7
Cc1nc2ccccc2n1C(=O)c1ccc(F)cc1	-6.8	-5.6
Cc1cccc(C(=O)N2N=C(c3ccc(Cl)cc3)CC2(O)C(F)(F)F)c1 (configuration not stated)	89.0*	-7.4
Cc1sc(NC(=O)c2ccco2)c(C(c2cccnc2)N2CCN(c3ccccn3)CC2)c1C (configuration not stated)	100.0*	-6.0
CCOc1ccc(-c2c(C#N)c(N)nc(SCC(=O)c3ccc(OC)cc3)c2C#N)cc1	-1.0	-23.2
CCOC(=O)CC[C@@H]1CC[C@]2(CCCN(S(=O)(=O)c3ccccc3)C2)O1	-3.7	-3.7
CC1C(=O)N(c2cccc(C(F)(F)F)c2)CCN1C(=O)C1CC1 (configuration not stated)	6.2	-3.8
Cc1ccc(C2C(C#N)=C(N)Oc3cc(O)ccc32)cc1 (configuration not stated)	9.9	-5.9
Nc1nc[nH]c(=O)c1[N+](=O)[O-]	-6.4	-2.9
CCCCN(C1CCS(=O)(=O)C1)S(=O)(=O)c1ccc(Br)cc1 (configuration not stated)	-3.7	0.0
CC1CCCCN1c1nc(Cl)nc(N2CCCCC2C)n1 (configuration not stated)	100.0*	8.0
CC1CCN(Cc2cc(Br)c(O)c3ncccc23)CC1	100.0*	-6.6
O=C(/C=C/c1ccco1)Nc1c2c(nn1-c1ccc([N+](=O)[O-])cc1)CSC2	98.0*	-3.6
O=C(Cc1cccs1)N1CCN(S(=O)(=O)C2CC2)CC1	-14.5	-2.6
CCCCN(C)S(=O)(=O)c1ccc(C(=O)Nc2nc3c(s2)Cc2ccccc2-3)cc1	-6.0	-1.8
Cc1ccc(-n2ccnc(NC(=O)c3ccccn3)c2=O)cc1C	88.9*	-15.6
COc1ccc(C(=O)Nc2nnc(C3CC(=O)N(c4ccc(Cl)cc4)C3)o2)cc1OC (configuration not stated)	76.4*	-3.4
CCSc1nnc(NC(=O)CSc2nnc(CNC(=O)c3ccco3)o2)s1	-9.2	4.8
Cc1nnc(NC(=O)CN2CC(c3nc(Cc4ccccc4)no3)C2)s1	-2.8	-5.0
CCC(C(=O)Nc1c2c(nn1-c1ccccc1C)CS(=O)(=O)C2)c1ccccc1 (configuration not stated)	-1.0	-4.6
SMILES	mHTT-CaM PPI inh	Pf apPOL block
COc1ccc(C2CC(=O)Oc3c(C(CCN4CCOCC4)c4ccc5c(c4)OCO5)c(OC)cc(OC)c32)cc1 (configuration not stated)	78.9*	-5.8
O=C(Nc1nc2c(s1)CN(C(=O)Cc1cccs1)CC2)c1cnccn1	14.0	16.3
COc1ccc(NC(=O)Cc2cn(C)c3ccccc23)cc1Cl	28.0	-1.7
Cc1cccc(C(=O)CC(=O)c2cc(C)ccc2O)c1	45.5	1.3
O=C(NCCCNCCCNC(=O)c1ccc(/C=N/O)nc1)c1ccc(/C=N/O)nc1	+	-2.6
N#CC1=C(N)n2c(s/c(=C\c3ccsc3)c2=O)=C(C#N)C1c1ccsc1 (configuration not stated)	70.0*	-17.1
COc1ccc(C2CC(c3cccc(F)c3)=NN2C(=O)CN2CCC(C)CC2)cc1 (configuration not stated)	22.9	-5.7
Cc1ncn(CC(=O)N2CCC(c3nnc(-c4ccco4)s3)CC2)c(=O)c1C	-3.0	-0.5
COc1cccc(CNC(=O)N2CCc3nc[nH]c3C2)c1	-8.1	-0.7
CCN(CC)Cc1c(O)ccc2c1OC(=Cc1c[nH]c3ccccc13)C2=O	72.3*	-31.2
O=C(CCc1ccccc1)N1CCN(c2nc(CN3CCOCC3)cs2)CC1	8.2	2.2
CC(C)(C)N=C1Nc2ccccc2CNC12CCN(C(=O)Cc1ccccc1F)C2 (configuration not stated)	53.2*	-9.7
Cc1cc(C(=O)c2ccccc2C(=O)O)ccc1Cl	-0.8	-0.7
O=C(Cn1ccc2c(=O)[nH]ccc21)Nc1ccccc1Cl	17.3	82.4*

Screening data as filed in PubChem BioAssay.
